Test results as given in the supplement of paper PMC10849652.
About 8,800 targets were measured; listed, in parts, are those with a hit and a random draw of the rest. About 0.5% of all pairs of compound and target were hits. A number with no mark means an inactive call.

Columns and labels:
Experiment in all cases: log2 fold change, soluble protein after heating vs DMSO (PISA); higher = thermal stabilisation; K562 lysate, 10 uM; active = over 0.2 and 3.5 SD of the protein, either way, in both replicates (recomputed)
[1] = compound: NCC(=O)Nc1ccc(-n2nc(C(F)(F)F)cc2-c2ccc3c(ccc4ccccc43)c2)cc1
Procedure, shortened: (§1)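 Log-two fold change in thermal stability relative to solvent controls is reported from duplicates. For each sample, crude K562 extract from dounce-homogenised pellets in PBS pH 7.4 with 1 mM MgCl2, at 1 mg/mL protein, was treated with 10 μM compound for 30 min. Aliquots heated for 3 min across 48°C-58°C were pooled, brought to 0.5% NP-40 at 4°C and cleared at 21,000xg for 90 min. The supernatant was quantified by TMTpro 16plex LC-MS/MS with channel sums equalised.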

vorinostat = compound: O=C(CCCCCCC(=O)Nc1ccccc1)NO [vorinostat]
Procedure, shortened: as §1

silmitasertib = compound: O=C(O)c1ccc2c(c1)nc(Nc1cccc(Cl)c1)c1ccncc12 [silmitasertib]
Procedure, shortened: as §1

[2] = compound: O=C1NC(=O)C(c2cnc3ccccn23)=C1c1cn2c3c(cc(F)cc13)CN(C(=O)N1CCCCC1)CC2
Procedure, shortened: as §1

entospletinib = compound: c1cn2cc(-c3ccc4cn[nH]c4c3)nc(Nc3ccc(N4CCOCC4)cc3)c2n1 [entospletinib]
Procedure, shortened: as §1

UniProt P35250, sequence (P35250 whole entry, looked up): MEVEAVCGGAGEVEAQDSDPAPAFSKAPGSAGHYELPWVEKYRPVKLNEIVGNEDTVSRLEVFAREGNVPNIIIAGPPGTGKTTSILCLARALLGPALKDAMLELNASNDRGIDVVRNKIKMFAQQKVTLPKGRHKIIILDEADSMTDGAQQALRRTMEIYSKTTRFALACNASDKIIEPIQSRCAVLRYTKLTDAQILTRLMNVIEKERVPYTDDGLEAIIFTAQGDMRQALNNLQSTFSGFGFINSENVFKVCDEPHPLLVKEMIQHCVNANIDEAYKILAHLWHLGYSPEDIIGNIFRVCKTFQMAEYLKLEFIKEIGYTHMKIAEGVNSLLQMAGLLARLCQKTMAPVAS
UniProt P28702, sequence (P28702 whole entry, looked up): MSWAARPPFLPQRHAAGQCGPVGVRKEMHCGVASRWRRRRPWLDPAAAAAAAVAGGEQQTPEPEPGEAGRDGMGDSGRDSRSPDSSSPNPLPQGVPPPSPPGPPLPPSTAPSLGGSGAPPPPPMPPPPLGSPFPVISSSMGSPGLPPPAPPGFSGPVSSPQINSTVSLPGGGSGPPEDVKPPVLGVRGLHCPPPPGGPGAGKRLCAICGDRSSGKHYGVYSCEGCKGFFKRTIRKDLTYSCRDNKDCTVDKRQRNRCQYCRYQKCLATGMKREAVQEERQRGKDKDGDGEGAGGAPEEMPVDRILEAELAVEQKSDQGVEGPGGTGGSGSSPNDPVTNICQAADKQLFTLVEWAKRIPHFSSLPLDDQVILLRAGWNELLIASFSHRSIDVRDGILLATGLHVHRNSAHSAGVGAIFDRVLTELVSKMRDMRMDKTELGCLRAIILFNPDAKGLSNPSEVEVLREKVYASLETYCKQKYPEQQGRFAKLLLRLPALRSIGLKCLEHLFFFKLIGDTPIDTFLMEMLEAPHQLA
UniProt Q9HCK4, sequence (Q9HCK4 whole entry, looked up): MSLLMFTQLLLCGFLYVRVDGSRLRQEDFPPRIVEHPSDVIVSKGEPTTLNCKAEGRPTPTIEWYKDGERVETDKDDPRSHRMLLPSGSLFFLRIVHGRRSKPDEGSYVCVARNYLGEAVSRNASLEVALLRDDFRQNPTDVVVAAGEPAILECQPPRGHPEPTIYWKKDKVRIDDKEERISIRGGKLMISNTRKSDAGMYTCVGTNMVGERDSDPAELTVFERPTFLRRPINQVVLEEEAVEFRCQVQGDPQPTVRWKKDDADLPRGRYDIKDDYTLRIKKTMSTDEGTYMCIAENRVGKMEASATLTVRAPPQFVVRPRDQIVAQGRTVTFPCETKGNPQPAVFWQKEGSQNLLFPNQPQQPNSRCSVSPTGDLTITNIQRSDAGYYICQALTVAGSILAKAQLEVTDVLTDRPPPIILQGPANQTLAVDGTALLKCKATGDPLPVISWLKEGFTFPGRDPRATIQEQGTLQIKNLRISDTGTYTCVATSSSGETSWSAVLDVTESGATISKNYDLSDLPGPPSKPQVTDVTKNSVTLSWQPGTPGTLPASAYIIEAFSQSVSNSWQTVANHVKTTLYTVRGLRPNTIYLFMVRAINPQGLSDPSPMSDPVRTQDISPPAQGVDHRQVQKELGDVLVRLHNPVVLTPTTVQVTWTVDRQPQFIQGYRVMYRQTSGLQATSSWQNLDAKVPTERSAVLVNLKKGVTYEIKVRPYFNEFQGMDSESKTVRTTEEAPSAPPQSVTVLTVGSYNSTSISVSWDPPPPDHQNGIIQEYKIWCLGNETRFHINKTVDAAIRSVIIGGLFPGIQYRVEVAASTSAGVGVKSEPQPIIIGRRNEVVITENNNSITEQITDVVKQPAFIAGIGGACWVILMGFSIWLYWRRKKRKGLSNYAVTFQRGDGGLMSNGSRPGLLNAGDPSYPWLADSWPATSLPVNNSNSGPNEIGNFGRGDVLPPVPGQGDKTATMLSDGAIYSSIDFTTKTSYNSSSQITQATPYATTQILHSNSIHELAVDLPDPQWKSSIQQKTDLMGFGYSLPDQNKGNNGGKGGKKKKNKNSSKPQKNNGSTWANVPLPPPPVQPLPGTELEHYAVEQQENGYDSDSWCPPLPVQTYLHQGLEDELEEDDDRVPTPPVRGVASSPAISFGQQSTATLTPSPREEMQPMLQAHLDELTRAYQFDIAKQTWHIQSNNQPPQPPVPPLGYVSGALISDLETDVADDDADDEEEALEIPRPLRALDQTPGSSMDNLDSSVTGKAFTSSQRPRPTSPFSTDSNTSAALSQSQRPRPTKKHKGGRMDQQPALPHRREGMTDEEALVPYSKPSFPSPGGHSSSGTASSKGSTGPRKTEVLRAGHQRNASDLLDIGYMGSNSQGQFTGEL
UniProt Q9UKL0, sequence (Q9UKL0 whole entry, looked up): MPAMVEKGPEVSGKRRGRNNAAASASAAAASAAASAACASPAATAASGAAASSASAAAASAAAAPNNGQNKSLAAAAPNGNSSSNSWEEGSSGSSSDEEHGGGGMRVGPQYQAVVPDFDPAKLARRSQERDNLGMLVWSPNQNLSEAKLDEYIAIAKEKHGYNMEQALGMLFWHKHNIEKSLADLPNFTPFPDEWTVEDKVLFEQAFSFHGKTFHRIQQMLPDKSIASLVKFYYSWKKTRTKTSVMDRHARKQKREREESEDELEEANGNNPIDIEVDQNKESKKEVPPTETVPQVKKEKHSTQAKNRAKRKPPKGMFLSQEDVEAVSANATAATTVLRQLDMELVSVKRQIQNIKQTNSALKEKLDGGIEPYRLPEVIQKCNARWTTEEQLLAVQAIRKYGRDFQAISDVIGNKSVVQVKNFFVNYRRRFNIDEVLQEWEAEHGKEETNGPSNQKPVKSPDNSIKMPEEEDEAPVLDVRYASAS
UniProt Q13530, sequence (Q13530 whole entry, looked up): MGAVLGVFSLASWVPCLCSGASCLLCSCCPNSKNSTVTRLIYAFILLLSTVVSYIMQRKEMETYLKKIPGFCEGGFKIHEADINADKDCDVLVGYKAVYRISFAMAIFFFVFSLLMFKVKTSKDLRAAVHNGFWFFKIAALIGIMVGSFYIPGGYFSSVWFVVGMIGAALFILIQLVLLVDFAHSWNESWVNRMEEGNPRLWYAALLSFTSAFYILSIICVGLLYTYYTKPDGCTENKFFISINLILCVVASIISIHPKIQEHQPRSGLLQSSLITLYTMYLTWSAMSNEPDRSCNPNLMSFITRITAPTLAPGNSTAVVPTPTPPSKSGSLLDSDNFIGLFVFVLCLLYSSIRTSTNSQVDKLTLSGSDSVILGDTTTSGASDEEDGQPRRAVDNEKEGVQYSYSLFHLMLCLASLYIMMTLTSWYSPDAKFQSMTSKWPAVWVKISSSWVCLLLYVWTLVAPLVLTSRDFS
UniProt Q9P0P0, sequence (Q9P0P0 whole entry, looked up): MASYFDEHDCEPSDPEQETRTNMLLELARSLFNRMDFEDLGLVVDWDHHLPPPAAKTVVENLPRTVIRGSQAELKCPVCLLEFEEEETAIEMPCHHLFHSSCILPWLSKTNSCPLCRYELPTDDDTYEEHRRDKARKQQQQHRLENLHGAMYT
UniProt Q9BWG6, sequence (Q9BWG6 whole entry, looked up): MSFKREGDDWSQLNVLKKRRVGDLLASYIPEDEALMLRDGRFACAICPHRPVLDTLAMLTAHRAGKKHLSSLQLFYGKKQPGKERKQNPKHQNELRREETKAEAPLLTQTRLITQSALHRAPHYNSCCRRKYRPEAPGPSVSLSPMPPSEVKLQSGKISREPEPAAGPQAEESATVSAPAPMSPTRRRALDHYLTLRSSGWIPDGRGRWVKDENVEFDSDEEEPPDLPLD
UniProt Q99442, sequence (Q99442 whole entry, looked up): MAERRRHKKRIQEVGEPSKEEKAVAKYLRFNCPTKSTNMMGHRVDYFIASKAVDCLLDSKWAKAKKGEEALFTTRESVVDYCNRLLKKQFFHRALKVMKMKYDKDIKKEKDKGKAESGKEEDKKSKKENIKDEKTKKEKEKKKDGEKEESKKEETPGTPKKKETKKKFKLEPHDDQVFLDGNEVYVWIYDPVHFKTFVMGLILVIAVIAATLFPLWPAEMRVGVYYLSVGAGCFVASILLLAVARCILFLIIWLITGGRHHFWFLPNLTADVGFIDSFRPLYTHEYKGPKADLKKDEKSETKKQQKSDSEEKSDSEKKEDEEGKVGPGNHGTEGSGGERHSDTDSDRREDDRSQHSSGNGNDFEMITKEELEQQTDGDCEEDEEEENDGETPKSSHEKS
UniProt P11233, sequence (P11233 whole entry, looked up): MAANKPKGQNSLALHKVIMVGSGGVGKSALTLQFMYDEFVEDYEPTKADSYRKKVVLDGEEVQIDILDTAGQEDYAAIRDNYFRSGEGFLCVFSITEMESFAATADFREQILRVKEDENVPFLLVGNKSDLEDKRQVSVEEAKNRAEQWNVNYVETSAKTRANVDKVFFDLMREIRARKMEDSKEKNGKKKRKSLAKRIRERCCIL
UniProt P47736, sequence (P47736 whole entry, looked up): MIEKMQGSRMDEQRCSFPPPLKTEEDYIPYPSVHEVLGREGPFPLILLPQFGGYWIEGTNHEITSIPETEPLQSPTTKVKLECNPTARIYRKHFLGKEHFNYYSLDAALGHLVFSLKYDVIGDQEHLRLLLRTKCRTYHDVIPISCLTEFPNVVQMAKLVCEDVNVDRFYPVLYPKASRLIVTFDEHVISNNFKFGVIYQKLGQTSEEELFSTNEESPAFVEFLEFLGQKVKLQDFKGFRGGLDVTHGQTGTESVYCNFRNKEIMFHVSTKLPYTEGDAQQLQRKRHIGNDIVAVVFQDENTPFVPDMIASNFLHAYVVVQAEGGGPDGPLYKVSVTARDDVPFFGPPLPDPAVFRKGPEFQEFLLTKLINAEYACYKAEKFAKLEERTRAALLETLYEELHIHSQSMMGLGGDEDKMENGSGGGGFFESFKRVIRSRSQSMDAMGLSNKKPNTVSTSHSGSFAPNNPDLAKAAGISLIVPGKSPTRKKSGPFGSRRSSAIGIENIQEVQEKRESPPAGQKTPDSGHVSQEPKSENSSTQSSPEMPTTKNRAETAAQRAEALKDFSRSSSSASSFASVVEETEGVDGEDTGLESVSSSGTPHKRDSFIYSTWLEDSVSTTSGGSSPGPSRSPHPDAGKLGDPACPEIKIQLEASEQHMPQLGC

Target	log2 fold change [1]	log2 fold change (vorinostat)	log2 fold change (silmitasertib)	log2 fold change [2]	log2 fold change (entospletinib)
RALA (UniProt P11233)	0.031	0.129	-0.062	0	-0.006
RRAGA (UniProt Q7L523)	-0.007	0.099	0.039	-0.015	0.05
RPL31 (UniProt P62899)	0.003	0.126	0.007	0.06	0.021
SEC62 (UniProt Q99442)	0.036	0.133	0.015	0.007	-0.019
REEP5 (UniProt Q00765)	-0.034	0.001	-0.025	0.02	0.015
SCCPDH (UniProt Q8NBX0)	-0.129	0.34	-0.19	0.115	0.087
RAP1B (UniProt P61224)	0.048	0.078	-0.036	-0.024	-0.012
RIOK3 (UniProt O14730)	-0.024	-0.605 (active)	-0.017	-0.024	-0.004
RAPGEF4 (UniProt Q8WZA2)	0.219	0.143	-0.09	0.353	0.014
SEC13 isoform 3 (UniProt P55735)	-0.01	-0.115	0.021	-0.045	-0.001
RXRB isoform 3 (UniProt P28702)	0.067	-0.757 (active)	0.168	0.07	0.006
R3HCC1 (UniProt Q9Y3T6)	0.045	-0.259 (active)	-0.036	-0.002	0.067
SCAF1 (UniProt Q9H7N4)	-0.172	-0.076	0.042	-0.04	0.025
RHOU (UniProt Q7L0Q8)	0.019	-0.116	0.058	-0.039	0.024
RNF181 (UniProt Q9P0P0)	-0.014	0.101	-0.019	-0.023	-0.24 (active)
RAPGEF2, A0A2R8YGD3	-0.041	0.2	-0.007	0.015	-0.046
SERINC3 (UniProt Q13530)	-0.027	0.019	-0.012	0.017	0.024
RAP1GAP isoform 4 (UniProt P47736)	-0.058	-0.419 (active)	-0.035	0.022	-0.012
RRM1 (UniProt P23921)	0.011	-0.227 (active)	0.027	-0.003	-0.013
RFC4 (UniProt P35249)	0.013	-0.423 (active)	0.033	0.008	0.006
ROCK1 (UniProt Q13464)	0	-0.211 (active)		-0.017	-0.016
RCOR1 (UniProt Q9UKL0)	0.034	-0.184	-0.014	-0.011	0.009

Target	log2 fold change [1]	log2 fold change (vorinostat)	log2 fold change (silmitasertib)	log2 fold change [2]	log2 fold change (entospletinib)
RYR1 (UniProt P21817)		0.066	-0.017	-0.069	0.101
RTTN (UniProt Q86VV8)	-0.14	-0.607 (active)	0.138		0.053
RBM45 (UniProt Q8IUH3)				0.093	
RAD17 (UniProt O75943)	-0.044			-0.052	-0.039
RNF24 isoform 2 (UniProt Q9Y225)		0.918 (active)	-0.117	0.016	
RAB1B (UniProt Q9H0U4)	0.025	0.186	0.007	-0.039	-0.011
ROBO2 isoform 3 (UniProt Q9HCK4)		0.136	-0.019	-0.042	
QSER1, A0A3B3IRW6	-0.013	-0.236 (active)	0.038	0.033	0.002
SCNM1 (UniProt Q9BWG6)		-0.13	-0.102	-0.082	0.092
RHOA (UniProt P61586)	0.03	0.064	-0.009	0	0.022
RFC2 (UniProt P35250)	-0.027	-0.506 (active)	0.043	-0.017	0.004
RBM4 isoform 3 (UniProt Q9BWF3)				-0.099	
SAMD4A (UniProt Q9UPU9)	-0.038	-0.647 (active)	0.027	0.014	-0.053
RAB5IF isoform 5 (UniProt Q9BUV8)	-0.039	-0.039	-0.007		-0.015
RXRA (UniProt P19793)		-0.154	0.07	-0.08	
RAD54L2 (UniProt Q9Y4B4)	0.119	-0.487 (active)	0.04	0.01	0.014
RPL27 (UniProt P61353)	0.014	0.129	0.03	0.013	0.009
RLIM (UniProt Q9NVW2)				0.289	
SAP30 (UniProt O75446)	0.001			-0.024	-0.022
RUFY2 isoform 1 (UniProt Q8WXA3)	-0.009			-0.129	-0.014
RNF17 (UniProt Q9BXT8)		-0.016	-0.021	-0.106	0.107
